GPR151 ag: activators of human GPR151, primary screen, cell-based, PathHunter beta-arrestin, luminescence; G-protein coupled receptor 151 (Homo sapiens), Q8TDV0; PathHunter beta-arrestin GPR151 cells; activation, % at 11.2 µM; 650,000 tested, 1% active; AID 1508602, 2020; in the data active = activation above about 4.9%
FBW7 activator: FBW7 E3 ligase activators, primary screen, biochemical, AlphaScreen, human | F-box/WD repeat-containing protein 7 (Homo sapiens), Q969H0 | AlphaScreen FBW7–phospho-cyclin E peptide binding, activator screen | normalized activity (activation), % at 26.1 µM | 650,000 tested, 0.13% active | AID 1259310, 2017; in the data active = normalized activity above about 1.9%;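 also: purified mutant Fbw7 with reduced substrate affinity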
MITF primary: MITF inhibitors, primary screen, biochemical, AlphaScreen, human | 650,000 tested, 0.91% active | Microphthalmia-associated transcription factor (Homo sapiens), O75030 | inhibition, % at 2.6 µM | AlphaScreen MITF homodimerization, bead proximity signal; in the data active = inhibition above about 50%
Target sequence (O75030 whole entry, looked up): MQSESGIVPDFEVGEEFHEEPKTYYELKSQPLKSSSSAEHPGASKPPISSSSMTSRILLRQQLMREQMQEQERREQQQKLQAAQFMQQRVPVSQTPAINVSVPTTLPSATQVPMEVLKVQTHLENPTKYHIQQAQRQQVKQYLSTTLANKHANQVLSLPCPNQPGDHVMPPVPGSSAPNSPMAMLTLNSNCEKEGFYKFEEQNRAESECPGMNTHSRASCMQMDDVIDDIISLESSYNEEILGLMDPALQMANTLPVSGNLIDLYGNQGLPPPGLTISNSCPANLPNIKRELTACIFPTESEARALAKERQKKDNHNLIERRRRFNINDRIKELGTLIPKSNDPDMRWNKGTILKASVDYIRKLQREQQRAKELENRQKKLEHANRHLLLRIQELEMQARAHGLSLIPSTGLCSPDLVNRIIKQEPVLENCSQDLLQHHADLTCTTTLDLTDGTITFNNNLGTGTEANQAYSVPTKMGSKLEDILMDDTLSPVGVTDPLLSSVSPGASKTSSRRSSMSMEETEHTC
TEAD-YAP inh: TEAD-YAP interaction inhibition, primary screen, TEAD-YAP interaction inhibitor project, luminescence, HEK-TIYL cells | AID 1259422, 2018 | inhibition, % at 9.12 µM | TEAD-Gal4/YAP UAS-luciferase luminescence | 640,000 tested, 1.4% active; in the data active = inhibition above about 32%
MITF inh conf: MITF inhibitors, retest of hits, confirmation, biochemical, AlphaScreen, triplicate | shares compounds with MITF primary | AID 1259372, 2018 | 4,700 tested, 16% active | AlphaScreen MITF homodimerization, biotin/His-MITF beads | inhibition, % at 2.6 µM;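 active = inhibition above a cutoff derived from the DMSO control wells, cut at about 28% in these data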;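 also: inhibitors lower the bead chemiluminescence by keeping MITF from dimerizing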
AlphaScreen DR: AlphaScreen optical interference compounds, dose response, counter-screen, biochemical, HTS; shares compounds with MITF primary; AlphaScreen optical interference counterscreen, cell-free; IC50, µM; 480 tested, 6% active; AID 1259373, 2018; call rule not given here
AS interf ctr: AlphaScreen optical interference compounds, counter-screen for MITF inhibitor project, biochemical, triplicate | shares compounds with MITF primary | LysRS AlphaScreen counterscreen, signal interference | inhibition, % at 2.6 µM | 4,700 tested, 7.6% active;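 active = inhibition above a cutoff derived from the DMSO control wells, cut at about 30% in these data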
Numbers stand for hits; 0 = inactive; - = no result shown. This is a sample that favours compounds with a hit; in the whole collection about 3.5% have one here.

SMILES | GPR151 ag | FBW7 activator | MITF primary | TEAD-YAP inh | MITF inh conf | AS interf ctr | others
COc1ccccc1/C=C/CN1CC(C)OC(C)C1 (stereo not drawn) | 0 | 0 | 52.9 | 0 | 0 | 0
CCOc1ccc(CN(C)CCN(C)C)cc1 | 0 | 0 | 85 | 0 | 0 | 0
O=C(O)c1c(Cl)nc(Cl)c([N+](=O)[O-])c1Cl | 0 | 0 | 0 | 0 | - | -
Clc1ccc(Cl)c(Nc2ncnc3ccccc23)c1 | 0 | 0 | 0 | 0 | - | -
Cc1ccnc(Nc2ccc(NCCNC(=O)c3ccc(F)cc3)nn2)c1 | 0 | 0 | 56 | 0 | 61 | 94
Nc1ccc(S(=O)(=O)N2CCOC3CCCCC32)cc1 (stereo not drawn) | 0 | 0 | 76 | 0 | 0 | 0
CCOc1cc(CN2CCN(Cc3ccncc3)CC2)ccc1OC | 0 | 0 | 73.3 | 0 | 0 | 0
O=C(NCc1ccc2c(c1)OCO2)c1ccc2c(=O)n(Cc3ccc4c(c3)OCO4)c(=S)[nH]c2c1 | 0 | 0 | 0 | 0 | - | -
CCCOC(=O)C(C)Nc1n[nH]c(=S)[nH]c1=O (stereo not drawn) | 0 | 0 | 55 | 0 | 0 | 0
CCOc1ccc(CN2CCN(Cc3cccnc3)CC2)cc1 | 0 | 0 | 55 | 0 | 35 | 0 | AlphaScreen DR=0
O=C(CN1CCN(c2ccccc2F)CC1)N1CCCc2ccccc21 | 0 | 0 | 52.5 | 0 | 0 | 0
Cc1ccc(N2C(=O)CC(n3cnc4ccccc43)C2=O)c(C)c1 (stereo not drawn) | 0 | 0 | 0 | 0 | - | -
Cc1ccc(-c2cnc(NCc3cccc([N+](=O)[O-])c3)n2C)cc1 | 0 | 0 | 65 | 0 | 0 | 0
CCCCC[C@H](O)/C=C/[C@H]1C(=O)C[C@H](O)[C@@H]1C/C=C\CCCCC(=O)NCCCCCNC(=O)CCCC[C@@H]1SC[C@@H]2NC(=O)N[C@@H]21 | 0 | - | 124 | - | 123 | 101
O=C1CCCN1c1cccc(NS(=O)(=O)c2cccc3ccccc23)c1 | 0 | 0 | 51 | 0 | 0 | 0
CCN(c1ccccc1)S(=O)(=O)c1cc(C(=O)Nc2ccc(Cl)c(Cl)c2)ccc1F | 0 | 0 | 0 | 0 | - | -
CC1CCc2sc(NC(=O)Cc3ccccc3)c(C#N)c2C1 (stereo not drawn) | 0 | 0 | 0 | 0 | - | -
CCN(CC)CCCC(C)NC(=O)c1ccc([N+](=O)[O-])cc1 (stereo not drawn) | 0 | 0 | 0 | 0 | - | -
CCOC(=O)c1c(NC(=O)C(F)(F)F)sc(C(=O)Nc2ccccc2)c1C | 0 | 0 | 55.0 | 0 | 0 | 0
O=C(O)c1cc(C(=O)O)cc(-c2ccc(/C=N\n3cnnc3)o2)c1 | 0 | 0 | 63.4 | 0 | 38.1 | 0 | AlphaScreen DR=0
COc1c(S(=O)(=O)N2CCCCC2C)ccc(Cl)c1Cl (stereo not drawn) | 0 | 0 | 0 | 0 | - | -
CC(=O)Nc1ccccc1C(=O)NCc1ccco1 | 0 | 0 | 0 | 0 | - | -
O=C(CN1CCCC(c2nc3ccccc3[nH]2)C1)Nc1cccc2ccccc12 (stereo not drawn) | 0 | 0 | 0 | 0 | - | -
O=C1N[C@@H](CC2CCCCC2)C(=O)N2CCN(C(=O)NCc3ccccc3)C[C@H]12 | 0 | 0 | 77.4 | 0 | 68.4 | 0 | AlphaScreen DR=0
COc1cccc(CN2CCN(Cc3cccc(Cl)c3)CC2)c1OC | 0 | 0 | 73 | 0 | 0 | 0
SMILES | GPR151 ag | FBW7 activator | MITF primary | TEAD-YAP inh | MITF inh conf | AS interf ctr | others
CCOC(=O)CCCCNCc1ccc(F)cc1 | 0 | 0 | 0 | 0 | - | -
Cc1c(N=Nc2ccc([N+](=O)[O-])cc2S(=O)(=O)O)co[n+]1[O-] | 0 | 0 | 0 | 0 | - | -
N#Cc1c(NC(=O)CCc2ccccc2)sc2c1CCCCCC2 | 0 | 0 | 0 | 0 | - | -
COc1ccccc1N=C(NN)c1ccc2ccccc2n1 | 0 | 0 | 0 | 0 | - | -
COCCCNCCOCCOc1c(C)cc(Cl)cc1C | 0 | 0 | 71 | 0 | 0 | 0
COc1cccc(C(=O)NCC(=O)N/N=C/c2ccccc2OC)c1 | 0 | 0 | 0 | 0 | - | -
COc1cc(C2C3=C(CCCC3=O)Nc3ccc4nc(C)ccc4c32)ccc1OC(C)=O (stereo not drawn) | 0 | 0 | 0 | 0 | - | -
COc1cc(/C=C(\C#N)c2ccc([N+](=O)[O-])cc2)ccc1O | 0 | 0 | 0 | 0 | - | -
O=C(CN1C(=O)c2ccccc2C1=O)N1CCOCCOCCN(C(=O)CN2C(=O)c3ccccc3C2=O)CCOCCOCC1 | 0 | 0 | 0 | 0 | - | -
O=c1[nH]c(=S)[nH]c(O)c1C=Nc1ccc(S(=O)(=O)N2CCCCC2)cc1 | 0 | 0 | 0 | 0 | - | -
O=C(COC(=O)c1ccc([N+](=O)[O-])o1)Nc1ccc2c(c1)OC(F)(F)O2 | 0 | 0 | 82 | 0 | 0 | 0
CCCCNc1nc(-c2cc(OC)ccc2OC)cs1 | 0 | 0 | 59 | 0 | 0 | 0
COc1cccc(NC(=O)CSc2nnc(-c3ccncc3)n2-c2ccccc2C)c1 | 0 | 0 | 0 | 0 | - | -
COc1cc(OC)c(OC)cc1CN1CCN(Cc2ccccc2C)CC1 | 0 | 0 | 74 | 0 | 0 | 0
Cc1ccccc1CN1CCN(C2C3CC4CC(C3)CC2C4)CC1 (stereo not drawn) | 0 | 0 | 74 | 0 | 0 | 0
O=C(O)c1c2c(nc3ccc(S(=O)(=O)N4CCC(C(=O)O)CC4)cc13)CCC2 | 0 | 0 | 67.5 | 0 | 31.0 | 0 | AlphaScreen DR=0
Nc1nccc(-c2cccc(C(F)(F)F)c2)n1 | 0 | 0 | 0 | 0 | - | -
CCNC(=O)[C@@H]1C[C@H](NC2C3CC4CC(C3)CC2C4)CN1Cc1cccc(OC)c1OC (stereo partly drawn) | 0 | 0 | 0 | 0 | - | -
CCn1c2ccccc2c2cc(CN3CCN(Cc4ccc(SC)cc4)CC3)ccc21 | 0 | 0 | 63 | 0 | 0 | 0
Cc1cc(Cl)cc(Br)c1OCCNCCN(C)C | 0 | 0 | 53.2 | 0 | 0 | 0
Cc1ccc(-c2csc(NC(=O)COc3ccccc3C(C)(C)C)n2)cc1 | 0 | 0 | 56 | 0 | 0 | 0
O=C(Nc1ccc(Oc2ccccc2)cc1)c1cnc(-c2cccs2)s1 | 0 | 0 | 53.4 | 0 | 0 | 0
CCS(=O)(=O)N1CCN(Cc2ccccc2Br)CC1 | 0 | 0 | 0 | 0 | - | -
CC1CCCC(N2CCN(C(=O)c3cccs3)CC2)C1 (stereo not drawn) | 0 | 0 | 53 | 0 | 0 | 0
COc1ccc(C(=O)NCCc2c(C)[nH]c3c(C)ccc(F)c23)cc1OC | 0 | 0 | 0 | 0 | - | -
SMILES | GPR151 ag | FBW7 activator | MITF primary | TEAD-YAP inh | MITF inh conf | AS interf ctr | others
C=CCc1cc(OC)ccc1OCCCCn1ccnc1 | 0 | 0 | 78.1 | 0 | 0 | 0
C#CCN(C)C(=O)c1cnc2sccn2c1=O | 0 | 0 | 0 | 0 | - | -
CC1(c2ccccc2)CC(C)(C)N(C(=O)c2ccc(-c3ccccc3)cc2)c2ccccc21 (stereo not drawn) | 0 | 0 | 0 | 0 | - | -
O=C(NCCCN1CCCCC1)C1CC(=O)N(C2CCCCC2)C1 (stereo not drawn) | 0 | 0 | 0 | 0 | - | -
COc1cc(C=O)cc(Cl)c1OCc1ccccc1 | 0 | 0 | 0 | 0 | - | -
CN1CCN(CCOCCOc2ccc(Cl)c(Cl)c2)CC1 | 0 | 0 | 57.3 | 0 | 0 | 0
Cc1cccc(C)c1NC(=O)CNCCCN1CCOCC1 | 0 | 0 | 88 | 0 | 0 | 0

Screening data (PubChem)
